Assay results reported in PubChem BioAssay AID686978 (National Center for Advancing Translational Sciences (NCATS), 2013).
Among all 420,000 compounds or so, about 64,000 (15%) were called active. Not shown: some 27% with an inconclusive outcome. These entries were drawn from the full list. Unmarked numbers belong to inactive results. Calls come from the whole dose curve; as a rule, active = well fitted inhibition curve with a large enough effect; inconclusive = small, poorly fitted or top-dose-only effect; inactive = flat fitted curve, though single readings scatter.

Experiment: qHTS for Inhibitors of human tyrosyl-DNA phosphodiesterase 1 (TDP1): qHTS in cells in absence of CPT; note: nearly all actives have a fitted effect of over 55% in size
Settings: DT40 Tdp1-/- hTDP1 cells, no CPT, ATP luminescence, 48 h; activity change, negative = growth inhibition: at 46.2 µM (top of the series)
Method in brief: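 Chicken DT40 Tdp1-/- cells complemented with human TDP1, screened without camptothecin (DMSO vehicle only), 400 cells/well. Compounds pin-transferred, cells incubated at 37 °C for at least 48 hr. Growth read as ATP-dependent luminescence (CellTiter-Glo, 30 min at RT).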
% is set by controls: 0 for no effect and ±100 for the full control effect; potency is the fitted concentration of half-maximal effect.

| SMILES | activity change, negative = growth inhibition [%] | Potency |
| --- | --- | --- |
| CC(=O)c1ccccc1NC(=O)COC(=O)C1COc2ccccc2O1 (stereo unspecified) | -5.47 |  |
| CCOc1ncccc1C(=O)OCC(=O)N1c2ccccc2CC1C (stereo unspecified) | -1.22 |  |
| COc1ccccc1CNC(=O)c1ccc(CS(=O)(=O)c2ccccc2)o1 | -26.6 |  |
| CCOc1ccc(CCNC(=O)COC(=O)C2CCN(S(=O)(=O)c3ccccc3)CC2)cc1OCC | -10.6 |  |
| CCOC(=O)c1ccc(NC(=O)CC2C(=O)N(c3ccccc3)C(=O)N2Cc2cccs2)cc1 (stereo unspecified) |  | 20.6 µM (active) |
| COc1ccc(S(=O)(=O)N(CC(=O)N/N=C/c2ccc(C(=O)O)cc2)Cc2ccccc2)cc1OC | 3 |  |
| Cc1cc(C)cc(OCC(=O)NNC(=O)CCN2C(=O)c3ccccc3C2=O)c1 | -13.1 |  |
| O=S(=O)(NCCNS(=O)(=O)c1ccccc1)c1ccccc1 | 2.77 |  |
| O=C(CC(n1cncn1)C(Cl)(Cl)Cl)c1ccc([N+](=O)[O-])cc1 (stereo unspecified) |  | 14.6 µM (active) |
| CCOC(=O)c1sc2nc(CSCC(=O)OCc3ccc(C(=O)OC)o3)[nH]c(=O)c2c1C | -10.1 |  |
| O=C(Nc1cccc2c1N(C(=O)c1ccco1)CCC2)c1ccco1 | 1.69 |  |
| CN(C(=O)c1cccc(NC(=O)Cc2cccc(NC(=O)C3CCCN(C(=O)C4CC4)C3)c2)c1)C1CCC1 (stereo unspecified) | -29.4 |  |
| CSc1n[nH]c(-c2ccco2)n1 | -7.2 |  |
| O=C(CN1C(=O)NC2(CCOc3ccccc32)C1=O)Nc1cccc([N+](=O)[O-])c1 (stereo unspecified) |  | 20.6 µM (active) |
| COC(=O)CCNC(=O)c1ccc2[nH]c(C)c(C)c2c1 | -9.72 |  |
| CCc1cccc(C)c1NS(=O)(=O)c1ccc(-c2cc(C)no2)s1 |  | 0.517 µM (active) |
| CC(=O)c1ccc(NC(c2ccc(F)cc2)c2nnc(-c3ccccc3)o2)cc1 (stereo unspecified) |  | 8.2 µM (active) |
| O=[N+]([O-])c1cc([N+](=O)[O-])c(Oc2cc(F)cc(F)c2F)cc1NN1CCCCC1 | -23.3 |  |
| O=C(CN(c1cccc(Cl)c1)S(=O)(=O)c1ccccc1)NN=C1CCCC1 | 9.75 |  |
| CN(CC(=O)NC1CCCC1)S(=O)(=O)c1cnc[nH]1 | 11.5 |  |
| CCCCCCOC(=O)NCC(O)c1ccccc1 (stereo unspecified) | -20.7 |  |
| COc1ccccc1OCCCC(=O)Nc1ccc2c(c1)OCCO2 | -24.4 |  |
| Nc1cccc2c1C(=O)N(Cc1nnc(-c3ccccc3Br)o1)C2=O | -15.5 |  |
| CCC1(C)COC(c2ccc(OC)c(OC)c2)OC1 (stereo unspecified) | -16.8 |  |
| Cc1cccc(NC(=O)N(Cc2cc3cc(C)cc(C)c3[nH]c2=O)CC2COCCO2)c1 (stereo unspecified) |  | 16.4 µM (active) |
| CCC(c1nc2ccccc2[nH]1)n1c(=O)c(-c2cccs2)nc2ccccc21 (stereo unspecified) |  | 18.4 µM (active) |

| SMILES | activity change, negative = growth inhibition [%] | Potency |
| --- | --- | --- |
| Cc1ccc2c(c1)N(C(=O)Nc1ccc(Br)cc1F)CCO2 | -14.3 |  |
| CCn1nc(C(=O)OCC(=O)N2c3ccccc3CC2C)c2ccccc2c1=O (stereo unspecified) | -7.1 |  |
| CCOC(=O)c1cc(-c2sc(NC(=O)c3ccccc3)nc2C)n(Cc2ccccc2)n1 |  | 18.4 µM (active) |
| O=C(Nc1c[nH]c(=O)[nH]c1=O)OCc1ccccc1 | -22.5 |  |
| COc1ccc(C(CC(=O)O)NC(=O)Cc2ccccc2)cc1 (stereo unspecified) | -1.16 |  |
| O=C(NCCc1nnc2ccc(SCC(=O)N3CCOCC3)nn12)c1ccccc1 | 18.7 |  |
| Cc1nn(Cc2ccccc2Cl)c(C)c1NC(=O)Cn1nc([N+](=O)[O-])c(Cl)c1C | -1.09 |  |
| Cc1ccc(NC(=O)C(=O)NCC(c2cccnc2)N2CCOCC2)cc1 (stereo unspecified) | -17.6 |  |
| CC(=O)Nc1ccc(NC(=O)CSc2nnnn2-c2ccccc2F)cc1 | 11.6 |  |
| COc1ccc(-c2cc(=O)oc3cc(OCC(=O)N[C@@H](Cc4c[nH]c5ccccc45)C(=O)O)ccc23)cc1 | 0.178 |  |
| O=C(NCCCN1CCCCC1)C1CCCN(c2ncnc3c2nc2n3CCCCC2)C1 (stereo unspecified) | 1.26 |  |
| Clc1ccc(N/N=C/c2cccs2)nn1 | -11.9 |  |
| COc1ccc(C(CNC(=O)c2cccnc2SC)N2CCOCC2)cc1 (stereo unspecified) | -21.2 |  |
| CC(=O)Nc1cc2ccc(OC(C)=O)cc2oc1=O | -20 |  |
| CCOc1ccccc1NC(=O)C1CCN(S(=O)(=O)c2c(C)nn(C)c2C)CC1 | -18.3 |  |
| O=C(c1cc2ccccc2o1)N1CCN(S(=O)(=O)c2ccc(Cl)s2)CC1 |  | 14.6 µM (active) |
| C[C@@H](NC(=O)c1nc[nH]c1C(=O)N1CCN(C(=O)OC(C)(C)C)CC1)c1ccccc1 | -23.7 |  |
| COc1ccc(-c2c(C#N)cnc(C)c2C)c(O)c1OC | -27.4 |  |
| CCOc1ccc(S(=O)(=O)Nc2nccs2)cc1 | -9.33 |  |
| CC1CCC2(CC1)NC(=O)N(CC(=O)c1ccc3c(c1)OCO3)C2=O (stereo unspecified) | -1.18 |  |
| CCOC(=O)C1=C(CNC2CCCCC2)NC(=O)NC1c1cc(C)ccc1C (stereo unspecified) |  | 20.6 µM (active) |
| COc1ccc(C2C(C(=O)Nc3ccccc3OC)=C(C)Nc3nnnn32)c(OC)c1 (stereo unspecified) | -22.7 |  |
| COc1ccc2oc(C)c(NC(C)=O)c2c1 | 1.12 |  |
| CCS(=O)(=O)c1ccc2c(c1)N(S(=O)(=O)c1ccccc1)CC(C(=O)O)O2 (stereo unspecified) | -5.4 |  |
| O=C(NCCCc1ccccc1)c1cc(COc2c(F)cccc2F)on1 | -0.395 |  |
